Measurements from PubChem BioAssay AID485284 (NMMLSC, 2010).
Measured potencies and affinities stand elsewhere.

Assay: loss of vesicle association with mouse CD8+ T cells – mouse 2C CD8+ T cells, flow cytometry, dose response (AID 485284);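 also: drosophila derived vesicles carrying Ld MHC with QL9 peptide plus B7-1 and ICAM-1; vesicle binding seen as anti-B7-1 PE fluorescence on CD8 gated cells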
Conditions: 2C mouse CD8+ T cell-exosome binding; at 45 µM (top of the series)

| SMILES | binding remaining, % of control |
| --- | --- |
| CCOC(=O)c1c(NC(=O)CN2C(=O)NC3(CCC(C)CC3)C2=O)sc(C)c1-c1ccc(C)cc1 (centres undefined) | 108% |
| CC(C)(C)NC(=O)COc1ccc(CNCc2cccnc2)cc1 | 90.5% |
| O=C(NC(=S)Nc1nc(-c2ccccc2)cs1)c1cccs1 | 173% |
| O=C(c1ccc(N2C(=O)C3CC=C(Cl)CC3C2=O)cc1)N1CCCCC1 (centres undefined) | 18.5% |
| CCC1(c2ccccc2)NC(=O)N(CC(=O)Nc2cc(Cl)ccc2N2CCN(C)CC2)C1=O (centres undefined) | 124% |
| CC(C)C(C(=O)NC1=NCCS1)c1ccc(Cl)cc1 (centres undefined) | 31.2% |
| O=C(c1ccco1)N1CCN(C(c2ccccc2Cl)c2nnnn2Cc2ccco2)CC1 (centres undefined) | 17.4% |
| CCOC(=O)N1CCN(Cc2nc(-c3ccc(C)cc3)no2)CC1 | 78.4% |
| CSc1cccc(NC(=O)CCCn2c(=O)c3cccn3c3cccnc32)c1 | 87.5% |
| COC(=O)CN1C(=S)N(C)C(=O)C1CC(=O)Nc1ccccc1 (centres undefined) | 123% |
| CN(CC(=O)Nc1cc(S(=O)(=O)N2CCCC2)ccc1Cl)Cc1ccc2c(c1)OCO2 | 63% |
| CN(CC(=O)Nc1cccc(F)c1)C(=O)c1ccc(S(=O)(=O)N2CCCC2)cc1 | 21.6% |
| CCOc1ccc(-c2csc(NNC3=NCCCCC3)n2)cc1 | 156% |
| COc1ccc([C@H]2CC(=O)C=C(/C=C/c3ccccc3)C2)cc1 | 52.1% |
| COc1ccc(Nc2ccccc2N)cc1 | 182% |
| O=C(OCC(=O)N1CCN(C(=O)c2ccco2)CC1)c1ccccc1Cc1ccccc1 | 73% |
| COc1ccccc1NC(=O)Cn1cnc2sc(C)c(S(=O)(=O)N3CCCCC3)c2c1=O | 115% |

| SMILES | binding remaining, % of control |
| --- | --- |
| CCOC(=O)N1CCN(C(=O)c2ccc(CS(=O)Cc3ccc(C)cc3)o2)CC1 (centres undefined) | 44.7% |
| COc1ccc(NC(=O)[C@@H](NC(=O)c2ccccc2F)C(C)C)cc1S(=O)(=O)N1CCOCC1 | 84.7% |
| COc1ccccc1C(=O)COC(=O)C1CCN(S(=O)(=O)c2ccc(C)c(C)c2)CC1 | 24.2% |
| COc1ccc([C@H]2CC(=O)C=C(c3ccc4c5c(cccc35)CC4)C2)cc1 | 119% |
| COc1ccc(NC(=O)[C@H](C)NC(=O)C2CCN(S(=O)(=O)c3ccc(C)cc3)CC2)cc1 | 108% |
| O=C(CC12CC3CC(CC(C3)C1)C2)N/N=C/c1ccc([N+](=O)[O-])o1 | 70.5% |
| O=S(=O)(c1ccc(F)cc1)N1CCC(O)(c2ccc3c(c2)OCO3)CC1 | 108% |
| COc1ccccc1CNC(=O)c1ccc(N(C)S(=O)(=O)c2ccc(C)cc2)cc1 | 156% |
| O=C(NCCC1=CCCCC1)C(=O)NCC(c1ccco1)N1CCN(c2ccccc2F)CC1 (centres undefined) | 136% |
| Cc1c(C(=O)N(C)Cc2ccccc2)oc2ccc(S(=O)(=O)N3CCCC3)cc12 | 120% |
| CNCc1cn2cc(Cl)ccc2n1 | 125% |
| Cc1cc(S(=O)(=O)N2CCN(Cc3ccccc3)CC2)c(C)s1 | 94.5% |
| O=C(CN1C(=O)NC2(CCCCCC2)C1=O)N1CCN(c2ccccc2)CC1 | 158% |
| Cc1ccc(C(C)C)c(OCC(=O)N2CCN(c3ncccn3)CC2)c1 | 17.4% |
| COc1ccc(N2CC(C(=O)N[C@@H](C)C(=O)NCc3ccccc3OC)CC2=O)cc1 (some centres undefined) | 24.3% |
| Cc1cccc(Nc2nc(-c3ccccn3)cs2)n1 | 69.7% |
| O=C(NCCc1nc2ccc(Cl)cc2[nH]1)C1CCC(=O)N(Cc2cccc(F)c2)C1 (centres undefined) | 110% |
